SW480 rereplic – A quantitative high throughput screen for small molecules that induce DNA re-replication in SW480 colon adenocarcinoma cells; SW480 DNA re-replication, Hoechst DNA content imaging, 48 h; Potency, µM (doses to about 46.1 µM), for the others: at the top dose re-replication activation, usual class: activators; actives 1.8% (n = 340,000); AID 624297, 2012; also: potency is read from the fitted curve at half-maximal effect; % of control where 0% means no effect; nearly all actives have a fitted effect of over 55% in size
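SW480 cells exposed to compounds for 48 hr at 37 C, 5% CO2, then Hoechst-stained 40 min. Nuclear DNA content imaged by fluorescence scanning (405 nm excitation, 500-530 nm emission); re-replication scored as increased high-intensity nuclei.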
KCNH2 3.1 block – qHTS for Inhibitors of KCHN2 3.1: Mutant qHTS; U2OS KCNH2 3.1, thallium flux FluxOr; active compounds read low; Potassium voltage-gated channel subfamily H member 2, brain isoform KCNH2 3.1 (human); activity change, % (tested at about 1.8 µM); actives 0.95% (n = 340,000); AID 720553, 2013;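 active = maximum activity change below -70%; inconclusive = maximum activity change from -70% to -50%; inactive = maximum activity change above -50%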;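 also: thallium influx rate constant from kinetic fluorescence after stimulation buffer; % is scaled to controls: 0 for no effect and ±100 for the full control effect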
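FluxOr-based Tl+ influx in U2OS cells transduced with KCNH2 3.1 virus; rate constants normalized to DMSO controls.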
MCF10A rerep – A quantitative high throughput screen for small molecules that induce DNA re-replication in MCF 10a normal breast cells; AID 624296, 2012; Potency, µM (doses to about 46.1 µM), without a hit: at the highest dose activity, positive = re-replication, actives largely listed as activators; actives 2.9% (n = 350,000); MCF 10A DNA re-replication, Hoechst nuclear intensity, 48 h; also: potency is read from the fitted curve at half-maximal effect; % of control where 0% means no effect; nearly all actives have a fitted effect of over 50% in size
hERG WT inh – qHTS for Inhibitors of KCHN2 3.1: Wildtype qHTS | Voltage-gated inwardly rectifying potassium channel KCNH2 (Homo sapiens), Q12809 | U2OS, BacMam KCNH2, thallium flux FluxOr; active compounds read low | activity change, % at 1.84 µM | actives 0.37% (n = 340,000) | AID 720551, 2013;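 active = maximum activity change below -70%; inconclusive = maximum activity change between -70% and -50%; inactive = maximum activity change above -50%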; also: % is scaled to controls: 0 for no effect and ±100 for the full control effect
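U2OS cells transduced with wild-type KCNH2 virus are loaded with FluxOr dye for 45 min, and thallium flux is measured in kinetic reads before and after stimulation buffer. Rate constants are normalized to DMSO controls.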
KB-V1 cytotox – qHTS assay for MDR1-selective chemotherapeutics: Primary screen using the drug-selected MDR subline cells KB-V1 | actives 3.4% (n = 400,000) | KB-V1 MDR cells viability, CellTiter-Glo, 72 h | Potency, µM (highest dose often 46.1 µM), most hits filed as cytotoxic; also: potency is read from the fitted curve at half-maximal effect; % is scaled to controls: 0 for no effect and ±100 for the full control effect; nearly all actives have a fitted effect of over 60% in size
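In this primary screen, KB-V1 cells overexpressing P-gp are incubated with library compounds (lowest to highest concentration) for 72 h at 37 degrees C before a luminescent ATP viability read.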
KB-3-1 cytotox – qHTS assay for MDR1-selective chemotherapeutics: Primary screen using the parental adenocarcinoma cell KB-3-1; KB-3-1 viability, CellTiter-Glo ATP luminescence, 72 h; Potency, µM (highest dose often 46.1 µM), most hits filed as cytotoxic; actives 1.4% (n = 400,000); also: potency is read from the fitted curve at half-maximal effect; % is scaled to controls: 0 for no effect and ±100 for the full control effect; nearly all actives have a fitted effect of over 60% in size
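Multi-concentration cytotoxicity screen in KB-3-1 cells grown in DMEM lacking phenol red with 10% FBS. After 72 h at 37 °C with compound, ATP-dependent luminescence was recorded.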
Active calls of the source: *; i = inactive; ? = inconclusive; · = no result given; ! = not confirmed by another sample; [ ] = dose if it differs, or a comment. Most compounds without a hit are left out; they make up all but 7.6% or so of the library. Unless noted, calls follow the shape of the dose curve; as a rule, active = well fitted curve in the direction sought with a large enough effect; inconclusive = small, poorly fitted or top-dose-only effect, or another doubt; inactive = no such curve, though single readings can be large; an effect the other way counts as inactive or inconclusive.

SMILES | SW480 rereplic | KCNH2 3.1 block | MCF10A rerep | hERG WT inh | KB-V1 cytotox | KB-3-1 cytotox
Cc1cccc(C2(c3cccc(C)c3)CC2C(=O)Nc2ccc([N+](=O)[O-])cc2O)c1 (configuration not stated) | ? | -4.2 | ? | -6.2 | 4.61µM* | 20.6µM*
Cc1cc(C)nc(NCCCc2ccccc2)n1 | -3.1% | -1.9 | -10.5% | -11.9 | i | i
Fc1ccc(CNc2nc(-c3ccccc3)cc(C(F)(F)F)n2)cc1 | · | · | · | · | i | i
COC1(OC)C=CC(=O)C=C1NC(=O)c1ccccc1OC(C)=O | ? | · | 4.11µM* | · | ? | ?
Cc1ccc(C(=O)c2cc([N+](=O)[O-])ccc2N2CCCCC2)cc1 | 0.581µM* | 24.1 | ? | -10.5 | ? | i
CCOC(=O)c1cnc(-n2nc(C)cc2C)nc1NC | ? | -1.1 | 1.1% | -9.9 | ? | i
COC(=O)C1CCN(CC(=O)N(C)c2c(N)n(Cc3ccccc3)c(=O)[nH]c2=O)CC1 | -12.3% | 22.0 | -2.7% | -1.1 | i | i
COc1cccc(NC(=O)COc2ccccc2)c1 | 20.3% | -0.2 | 23.1µM* | -6.9 | i | i
Cc1ccc(Cl)cc1N1CCN(C(=O)COc2ccc3c(c2)CCC3)CC1 | 20.5% | -9.5 | 13µM* | i | i | ?
Cc1oc(-c2ccccc2Cl)nc1CN1CCCC1c1ccc(F)cc1 (configuration not stated) | 5.5% | -3.6 | 2.1% | 10.7 | ? | i
COc1ccc(NC(=S)N(C)CC2COc3ccccc3O2)cc1 (configuration not stated) | -20.1% | 13.3 | 0.651µM* | -3.2 | ? | i
O=C(O)c1cc(/C=C/C(=O)c2cc(F)ccc2O)c2c(c1)COCO2 | -2.7% | 19.3 | 3.1% | 2.3 | i | i
O=C(NNS(=O)(=O)c1ccccc1)c1cnn(-c2ccccc2)c1-n1cccc1 | -1.8% | -3.4 | 4.9% | -3.2 | 16.4µM* | i
CC(O)[C@@H](NC(=O)C1CCC(CNC(=O)[C@H](Cc2ccccc2)NC(=O)OC(C)(C)C)CC1)C(=O)O (some centres not stated) | -13.0% | 0.6 | 13.1% | 0.4 | i | i
Cc1ccc(NS(=O)(=O)c2ccc3c(c2)NC(=O)CCS3)c(Br)c1 | 5.9% | 12.1 | 0.0% | 4.5 | 23.1µM*! | ?
O=C(CSc1nnc(COc2cccc3cccnc23)o1)N1CCCC1 | 0.8% | 0.3 | 0.5% | 3.7 | ? | i
Cc1ccc(NNC(=O)c2ccno2)cc1C | 2.2% | 13.7 | -5.8% | 0.4 | i | 16.4µM*
CCSc1nc(COC(=O)NC)c(COC(=O)NC)n1C | 2.6% | 5.2 | 17.7% | 1.8 | ? | i
CCOC(=O)CSc1nc2ccccc2c(=O)n1CCc1ccc(OC)c(OC)c1 | · | · | · | · | i | i
Fc1cc(NCc2ccccc2)nc(NCc2ccccc2)n1 | 1.5% | -16.5 | ? | -3.0 | i | i
CCOC(=O)N1CCN(C/C(Cl)=C/c2ccccc2)CC1 | 2.7% | 4.8 | ? | -10.9 | i | i
COc1ccc(CN(C)CC(=O)NC(=O)NCc2ccccc2)cc1OC | -1.7% | 3.6 | 0.1% | -3.1 | i | i
CC(=O)/C(C#N)=C1\NC(=O)C(Cc2ccc(C)c(Cl)c2)S1 (configuration not stated) | -10.0% | -4.0 | ? | -3.2 | 9.2µM* | 18.4µM*
Cn1ncc2ccc(-c3ccc4ncnc(NCc5cccs5)c4c3)cc21 | · | · | · | · | i | ?
CC(=NNc1nc2ccccc2s1)c1ccncn1 | ? | 7.1 | 7.31µM* | 4.2 | ? | 7.31µM*
SMILES | SW480 rereplic | KCNH2 3.1 block | MCF10A rerep | hERG WT inh | KB-V1 cytotox | KB-3-1 cytotox
Cc1ccc(C)c(N2CCN(C(=O)c3ccc(CS(=O)(=O)c4ccc(Br)cc4)o3)CC2)c1 | · | · | · | · | i | ?
O=C(O)c1cc(=O)c2c3nc4ccccc4oc-3cc(=O)c2[nH]1 | ? | · | 0.3% | · | i | i
COc1cccc(NC(=O)CCC2CCN(C(=O)Cc3cccc(F)c3)CC2)c1 | -2.7% | 6.6 | 15.0% | -24.4 | · | ·
Cc1cccc(NC(=O)CSc2cccc3cccnc23)c1C | 1.8% | -3.6 | -11.3% | 5.2 | i | i
CC(=O)NC1C(=O)N(CCc2ccccc2)c2ccc(Br)cc21 (configuration not stated) | 2.1% | -3.7 | 26.7% | -6.3 | 5.8µM* | i
COc1cccc(CN2CCC(N(CCc3ccccc3)Cc3ccccc3)CC2)c1OC | ? | -90.7* | ? | 20.0 | i | i
Cc1ccc(OCC(=O)Nc2ccc(O)c(-c3nc4ccccc4o3)c2)cc1 | -5.6% | -4.1 | 16.4µM* | -3.8 | ? | ?
CCOC(=O)Cc1csc(SCC(=O)N2CCN(c3ccc(OC)cc3)CC2)n1 | -3.9% | -16.8 | 5.1% | -0.6 | 20.6µM* | i
CCCCCCOc1ccc(/C(C)=N/NC2=NCCN2)cc1[N+](=O)[O-] | -103.6% | -49.0 | ? | · | i | i
CC(=O)C1=C(C)NC(SCC(N)=O)=C(C#N)C1c1cccnc1 (configuration not stated) | -2.4% | -8.0 | 20.6µM* | -0.2 | i | i
Cn1cccc1Cc1nnc(SCC(=O)N2CCc3ccccc32)n1-c1ccc(F)cc1 | 1.8% | 1.5 | 3.8% | -3.0 | i | i
CSCC[C@H](NC(=O)c1cc2c([nH]c3ccccc32)c(-c2ccccc2)n1)C(=O)O | 23.1µM* | 5.8 | 0.1% | -0.8 | i | i
COc1ccccc1C(=O)NNC(=O)c1ccc2ccccc2c1O | · | 4.6 | · | -2.1 | i | i
Cc1ccc(C)c(N2CCN(c3nc4ccccc4n4c(C)nnc34)CC2)c1 | · | · | · | · | ? | i
COc1cccc(NC(=O)c2cc(-c3ccccn3)nc3ccccc23)c1 | 0.1% | 2.8 | 11.8% | -20.6 | 1.84µM* | ?
CCOC(=O)N1CCc2[nH]c3ccc(C)cc3c2C1 | ? | -9.4 | ? | 2.7 | ? | ?
O=[N+]([O-])c1ccc(COc2ccc(-c3[nH]ncc3-c3ccc(Cl)cc3)c(O)c2)cc1 | ? | 17.1 | 23.1µM* | 1.4 | i | i
Cc1cc(=O)oc(C)c1C(=O)OC(C(=O)c1ccccc1)c1ccccc1 (configuration not stated) | 3.7% | -8.6 | ? | -1.4 | 23.1µM* | i
CC(=O)c1ccc(S(=O)(=O)N2CCN(c3nc(-c4ccccc4)nc4ccccc34)CC2)cc1 | · | · | · | · | i | ?

Screens deposited in PubChem BioAssay by National Center for Advancing Translational Sciences (NCATS).
